WRN inhibitor = inhibitors of human WRN helicase; Q14191; WRN helicase unwinding, fluorescent forked duplex, kinetic; Potency, µM (titrated, usually from 114 µM), for the others: top-dose activity change, negative = inhibition, hits mostly inhibitors; hit rate 0.46% among 360,000; AID 651768; note: % is set by controls: 0 for no effect and ±100 for the full control effect; nearly all actives have a fitted effect of over 55% in size
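Fluorescence dequenching readout, ex 525 nm/em 598 nm, kinetic mode: forked duplex DNA (100 nM final) with adjacent fluorophore and quencher unwound by WRN (20 nM final) with 2 mM ATP. Compound preincubation 15 min, room temperature.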
Pol kappa inh-1 = DNA polymerase kappa (human) inhibition; Q9UBT6; AID 588579; Potency, µM (titrated, usually from 107 µM), for the others: at the highest dose activity, negative = inhibition, most hits filed as inhibitors; hit rate 0.53% among 400,000; purified Pol kappa, fluorescent DNA synthesis assay, 10 min; note: % is set by controls: 0 for no effect and ±100 for the full control effect
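Here, compound and 10 nM enzyme are combined for 15 min at room temperature; adding 50 nM substrate (final) starts DNA synthesis, tracked by fluorescence at 0 and 10 min against buffer-only wells.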
Pol beta inh = DNA polymerase beta (human) inhibition. P06746. Pol beta primer extension/strand displacement, fluorescence kinetic. Potency, µM (series often up to 114 µM), inactives show top-dose activity change, negative = inhibition, hits mostly inhibitors. hit rate 1.3% among 340,000; note: % is set by controls: 0 for no effect and ±100 for the full control effect
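Human Pol beta at 10 nM; strand-displacement substrate 50 nM final. Compound exposure 15 min at room temperature before start, reaction 10 min at room temperature.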
FEN1 inh = human FEN1 inhibition. P39748. hit rate 0.35% among 390,000. Recombinant FEN1 flap cleavage, fluorescence, 15 min. AID 588795. Potency, µM (titrated, usually from 114 µM), without a hit: top-dose activity change, negative = inhibition, most hits filed as inhibitors; note: % is set by controls: 0 for no effect and ±100 for the full control effect; nearly all actives have a fitted effect of over 65% in size
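Nuclease activity of 10 nM FEN1 was measured after 15 min of room-temperature exposure to titrated compounds, by adding 50 nM flap substrate and reading plates at 0 and 15 min.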
POLI inh = DNA polymerase iota (human) inhibition; Pol iota fluorescent replication assay, 10 min; hit rate 1% among 390,000; Potency, µM (titrated, usually from 115 µM), inactives show at the highest dose activity, negative = inhibition, most hits filed as inhibitors; Q9UNA4
Target sequence (Q9UNA4 whole entry, looked up): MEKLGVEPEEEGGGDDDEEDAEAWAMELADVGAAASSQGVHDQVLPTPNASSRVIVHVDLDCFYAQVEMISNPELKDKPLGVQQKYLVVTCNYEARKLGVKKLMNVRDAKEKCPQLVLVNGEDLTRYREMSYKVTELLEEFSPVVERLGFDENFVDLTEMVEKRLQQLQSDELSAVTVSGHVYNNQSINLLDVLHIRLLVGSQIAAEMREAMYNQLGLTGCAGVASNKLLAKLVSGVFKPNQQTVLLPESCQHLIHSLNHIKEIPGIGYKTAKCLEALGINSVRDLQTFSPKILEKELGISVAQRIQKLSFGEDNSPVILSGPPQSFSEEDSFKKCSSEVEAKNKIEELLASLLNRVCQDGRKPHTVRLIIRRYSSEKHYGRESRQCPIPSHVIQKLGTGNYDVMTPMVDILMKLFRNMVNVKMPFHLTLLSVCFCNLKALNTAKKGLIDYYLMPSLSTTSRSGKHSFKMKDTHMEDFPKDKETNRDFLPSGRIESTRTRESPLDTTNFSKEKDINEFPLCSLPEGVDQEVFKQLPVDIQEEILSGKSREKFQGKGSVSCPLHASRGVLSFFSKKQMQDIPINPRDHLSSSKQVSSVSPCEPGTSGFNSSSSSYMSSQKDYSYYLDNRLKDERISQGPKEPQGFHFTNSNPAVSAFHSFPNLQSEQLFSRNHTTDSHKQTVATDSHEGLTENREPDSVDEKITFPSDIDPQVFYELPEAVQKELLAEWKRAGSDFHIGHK
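Pol iota at 10 nM preincubated 15 min with compounds at room temperature; reaction started with fluorescent substrate, 50 nM final. Fluorescence read kinetically at 0 and 10 min; buffer-only wells as negative control.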
Pol eta inh-1 = DNA polymerase eta (human) inhibition | Q9Y253 | hit rate 1.2% among 390,000 | recombinant Pol eta, fluorescent DNA replication assay | Potency, µM (highest dose often 114 µM), inactives show at the top dose activity change, negative = inhibition, hits mostly inhibitors; note: % is set by controls: 0 for no effect and ±100 for the full control effect
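Pol eta at 10 nM preincubated with compounds 15 min at room temperature; reaction started with fluorescent substrate (50 nM final) and read kinetically at 0 and 10 min.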
PGK validate = TbPGK inhibition, hit validation. shares compounds with Pol kappa inh-1. TbPGK coupled GAPDH assay, Kinase-Glo luminescence. Potency, µM (highest dose often 57.5 µM), for the others: at the highest dose activity change, negative = inhibition, most hits filed as inhibitors. hit rate 79% among 500; note: % is set by controls: 0 for no effect and ±100 for the full control effect; nearly all actives have a fitted effect of over 65% in size
POLI cherry-pick = Human Pol iota inhibitor confirmatory assay | shares compounds with Pol kappa inh-1 | Pol iota primer extension, TAMRA/BHQ fluorescence | Potency, µM, usual class: inhibitors | hit rate 77% among 1,500 | AID 720496
Pol kappa inh-2 = Pol kappa (human) inhibition, cherry-pick confirmation; shares compounds with Pol eta inh-1; purified Pol-kappa, fluorescent strand-displacement substrate; Potency, µM, hits mostly inhibitors; hit rate 76% among 920; AID 720501
Pol eta inh-2 = Pol eta (human) inhibition, cherry-pick confirmation | shares compounds with Pol eta inh-1 | hit rate 64% among 2,600 | Pol eta primer extension, TAMRA/BHQ fluorescence, 10 min | Potency, µM, usual class: inhibitors | AID 720502
Numbers without * were called inactive; ? = inconclusive; . = not tested or not shown; [ ] = dose if it differs, or a comment. The list is not random: actives were taken first. Their share in the collection is about 2.4%. Calls come from the whole dose curve; as a rule, active = well fitted curve in the direction sought with a large enough effect; inconclusive = small, poorly fitted or top-dose-only effect, or another doubt; inactive = no such curve, though single readings can be large; an effect the other way counts as inactive or inconclusive. Potency is the fitted concentration of half-maximal effect.

SMILES | WRN inhibitor | Pol kappa inh-1 | Pol beta inh | FEN1 inh | POLI inh | Pol eta inh-1 | POLI cherry-pick | Pol eta inh-2 | others
O=C(CSc1ccccc1)Nc1nc2ccccc2[nH]1 | -3%[57.1 µM] | -8% | -2%[57.1 µM] | 3% | -6% | -6% | . | .
O=Cc1ccc2oc3nc4n(c(=O)c3c(=O)c2c1)CCCS4 | 20µM* | 20µM* | 8.9µM* | 50µM* | 7.9µM* | 2.5µM* | 4.7* | 11* | Pol kappa inh-2=8.4*
O=C1/C(=C\c2ccc(O)cc2)SC(=S)N1c1cccnc1 | -10%[11.6 µM] | -60% | ? | ? | ? | ? | ? | .
CC(C)(C)n1ncc2c(=O)n(Cc3cc(F)c(F)cc3Cl)cnc21 | . | 8% | . | -16% | 9% | . | . | .
Cc1ccc(C)c(SCC(=O)OCC(=O)c2ccco2)c1 | ? | ? | 22µM* | ? | 20µM* | 35µM* | ? | ?
O=S(=O)(Nc1ccc(N=Nc2ccc(O)c3ccccc23)cc1)c1ccccc1 | -20% | -14% | 4% | -1% | 25% | ? | . | .
O=C(Cc1cccs1)OCC(=O)c1ccco1 | ? | 25µM* | 14µM* | -30% | ? | 8.9µM* | 75* | 60*
CCCC[C@H]1CCCO[C@@](C(=O)NCCN2CCOCC2)(C(F)(F)F)C1 | . | 13% | . | -2% | 8% | . | . | .
C#CCn1c(=O)c2c(nc(/C=C/c3cccc(OC)c3)n2C)n(CCCO)c1=O | . | 14%[60.1 µM] | . | . | . | . | . | .
Cc1ccc(-n2c(SCC(N)=O)nnc2-c2cccnc2)c(C)c1 | 2% | 5% | 31% | 10% | -5% | -11% | . | .
COc1ccccc1C(CCN(Cc1cccs1)C(C)=O)c1ccco1 (centres undefined) | ? | -36% | 28µM* | 6% | 22µM* | 25µM* | ? | 76*
C=C(C)C(=O)Nc1cccc(C2=NOC3(C2)C[C@@H](C(N)=O)N(C(=O)CCCCC)C3)c1 (some centres undefined) | 40µM* | 7.9µM* | 2µM* | 25µM* | 8.9µM* | 1.4µM* | 19* | 3* | PGK validate=0.58µM*
NCC(O)c1ccc(O)c(O)c1 (centres undefined) | -35%[57.1 µM] | 7.5µM* | 35µM* | 1% | 35µM* | ? | 47* | ?
O=C(COC(=O)c1ccccc1O)Nc1ncc(Cl)cc1Cl | ? | 35µM* | 6% | ? | 40µM* | 18µM* | ? | 27*
COc1cccc(-c2nc(-c3ccc(NC(=O)c4ccncc4)cc3)no2)c1 | -10%[57.1 µM] | -27% | 14µM* | ? | ? | 35µM* | 11* | 11*
CC1OC(OCC2OC(Oc3c(-c4ccc(O)cc4)oc4cc(O)cc(O)c4c3=O)C(O)C(O)C2O)C(O)C(O)C1O (centres undefined) | ? | 28µM* | ? | ? | ? | 10µM* | 42* | 60* | PGK validate=5.2µM*
CCOC(=O)c1cccc(-c2ccc(C=O)o2)c1 | -24% | -19% | ? | -2% | 1% | -18% | . | .
CCC1CN(C(=O)N2CCC(C(=O)NCCN(CC)CC)CC2)c2cc(C)ccc2O1 (centres undefined) | . | 1% | 1% | -7% | 5% | -4% | . | .
COc1ccc(Cc2nc3ccccc3n2CC(=O)N/N=C/c2ccc(C)cc2O)cc1OC | -20%[11.6 µM] | ? | 7.9µM* | ? | 20µM* | ? | 9.5* | 67* | Pol kappa inh-2=30*
N#Cc1ccc(OCC(=O)Nc2cccc(S(=O)(=O)NC3=NCCCCC3)c2)cc1 | -27% | -35% | . | 4% | 79µM* | ? | 67* | ?
CCc1ccccc1NC(=O)CSc1ccsc1[N+](=O)[O-] | ? | ? | 25µM* | -10% | 18µM* | 32µM* | ? | 60*
Oc1ccc(C=Nc2ccc(N3CCOCC3)cc2)c(O)c1 | -23%[57.1 µM] | -41% | 4% | 3% | ? | 14µM* | ? | ?
COc1cc2c(-c3ccc(O)cc3)nc3c(c(C)nn3-c3ccccc3)c2cc1OC | ? | -11% | ? | ? | ? | ? | 24* | 67*
COc1ccccc1CCn1c(=O)c(CCc2ccccc2)nc2cncnc21 | . | -6%[60.1 µM] | . | . | . | . | . | .
O=C(Nc1ccc(Cl)cn1)c1cnn2c1NC(=C1CC1)C=C2C(F)F | . | 6% | . | 8% | 36% | . | . | .
COc1cc(/C=C2\SC(=Nc3ccccc3)N(Cc3ccco3)C2=O)ccc1OC(C)C(=O)O (centres undefined) | -21% | -10% | -3% | -7% | -10% | -12% | . | .
Cn1cccc1CC(=O)N/N=C/C=C/c1ccco1 | ? | 35µM* | 25µM* | -13% | 18µM* | ? | 67* | ? | Pol kappa inh-2=38*
O=C(O)/C=C/c1ccc([N+](=O)[O-])o1 | -25% | ? | ? | -19% | 25µM* | 20µM* | 30* | 24* | PGK validate=4.6µM*
COc1ccc(-c2noc(CC(=O)N(C)c3cccc(C)c3)n2)cc1 | . | -2% | -20% | 3% | 18% | -18% | . | .

From PubChem BioAssay
